These results are taken from the supplement of paper PMC7858590.

Structures are written as SMILES. ± gives the standard deviation of the averaged measurements. In all, about 3,800 compounds were measured (“cell shape (eccentricity) Z-score vs DMSO control”: median about 1.1, lowest 2% from about -4.7 on). This is one part of a sample in which the lowest values are shown more often than they occur.

For the test, the system named is human monocyte-derived macrophages (M0). The test can be described thus: cell shape (eccentricity) Z-score vs DMSO control; higher = more elongated, M2-like morphology. The settings on record: 20 µM; 24 h; macrophage state: M0 (M-CSF). The method, then: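 Primary human monocyte-derived macrophages (M-CSF differentiated, pooled from 4 donors, 5000 cells/well in 384-well plates) were treated with each compound at 20 uM for 24 h, then fixed and stained with phalloidin/DAPI and imaged on an Opera Phenix (6 fields, about 1000 cells/well). Cell eccentricity was measured with CellProfiler, and a Z-score (t-test) was computed against 4 DMSO control wells in the same row. Negative values mean round (M1-like) cells and positive values mean elongated (M2-like) cells; the paper's hit cutoffs are Z <= -4 (M1) and Z >= 6 (M2). Scale: negative = round, M1-like.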
As to `CS(=O)(=O)c1ccc(-c2nc(-c3ccc(F)cc3)c(-c3ccncc3)[nH]2)cc1`, the “cell shape (Z-score)” value is 1.46.
As to `C#CC1(OCC(O)CN2CCN(c3cccc(C(F)(F)F)c3)CC2)CCCCC1` (stereo not drawn), the “cell shape (Z-score)” value was -7.88.
`O=C(O)c1cc2cc(OCc3ccccc3)ccc2[nH]1`: the “cell shape (Z-score)” value was determined as 1.63.
The figure for `CC(=O)O[C@H]1[C@H](Oc2ccccc2COC(=O)C2(O)C=CCCC2=O)O[C@H](CO)[C@@H](O)[C@@H]1O` (stereo partly drawn) is 1.32; for `O=C1c2ccc(Nc3ccc(F)cc3F)cc2CCc2ccc(OC[C@H](O)CO)cc21` it is -6.5; for `CN(C)CCCSC(=N)N` it is 0.27.
Regarding `COc1cc(C(=O)N2CCC(N3CCN(C)CC3)CC2)ccc1Nc1ncc2c(n1)N(C)c1ccccc1C(=O)N2C`, the “cell shape (Z-score)” value is 8.88.
In the case of `Nc1ccccc1NC(=O)c1ccc(CNC(=O)OCc2cccnc2)cc1`, the “cell shape (Z-score)” value was -10.6 ± 0.74.
The value for `CCOC(=O)C1=C(C)NC(C)=C(C(=O)OC)C1c1cccc([N+](=O)[O-])c1` (stereo not drawn) was 1.64; that for `Cc1cc(Nc2nc(N[C@@H](C)c3ncc(F)cn3)ncc2Cl)n[nH]1` was 7.45.
The figure for `COc1cc2c(c(OC)c1)C(=O)OC(C)C2` (stereo not drawn) is -2.38; for `COc1ccc(C2Oc3cc(OC)ccc3CC2O)cc1` (stereo not drawn) it is 1.66 ± 1.2; for `O=C(Nc1ccc(C(=O)O)c(O)c1)c1ccccc1` it is 1.5.
For the compound `COC(=O)C1=C(C)NC(C)=C(C(=O)OCCCN2CCC(c3ccccc3)(c3ccccc3)CC2)[C@H]1c1cccc([N+](=O)[O-])c1`, the “cell shape (Z-score)” value turned out to be 1.82.
With `CNCCC(Oc1ccc(C(F)(F)F)cc1)c1ccccc1` (stereo not drawn), the “cell shape (Z-score)” value is -4.88.
Turning to `COC1=CC(=O)O[C@@H](/C=C/c2ccccc2)[C@@H]1O`, the “cell shape (Z-score)” value is -1.25.
The figure for `Cc1c(-c2ccnc(Nc3ccc(N4CCNCC4)cc3)n2)sc(=O)n1C` is 9.91; for `CC1(C)CC[C@]2(C(=O)O[C@@H]3O[C@H](CO)[C@@H](O)[C@H](O)[C@H]3O)CC[C@]3(C)C(=CCC4[C@@]5(C)C[C@@H](O)[C@H](O)[C@](C)(CO)C5CC[C@]43C)C2[C@@H]1O` (stereo partly drawn) it is 1.6; for `Cc1cc2nc3c(=O)[nH]c(=O)nc-3n(C)c2cc1C=O` it is -7.12.
The figure for `C/C=C/C=C/C(=O)c1cc(C)c(O)c(C)c1O` is 1.03; for `C=C1C(=O)O[C@@H]2[C@H]3C(CO)=CC(=O)C3=C(C)C[C@H](OC(=O)Cc3ccc(O)cc3)[C@@H]12` it is -6.23; for `COc1ccc2c(c1OC)OC[C@@H](c1ccc(OC)c(OC)c1OC)C2` it is 2.19.
Consider `CC1(CO)CC(O)CC2(C)C3=C(CCC12)C(=O)OC3` (stereo not drawn), for which the “cell shape (Z-score)” value turned out to be -1.57.
With `Cc1noc(NS(=O)(=O)c2ccc(N)cc2)c1C`, the “cell shape (Z-score)” value is 2.76.
The figure for `CCC(C)C(=O)O[C@H]1C[C@H](O)C=C2C=C[C@H](C)[C@H](CC[C@@H](O)C[C@@H](O)CC(=O)O)C21` (stereo partly drawn) is -0.754; for `c1ccc(COCCCc2cnc[nH]2)cc1` it is 2.2.
The value for `COc1cc(C(C)/C=C(/C)CC(=O)O)oc(=O)c1C` (stereo not drawn) was 0.462 ± 0.48; that for `CC(Cc1ccc(O)c(O)c1)(NN)C(=O)O` (stereo not drawn) was -0.173.
As to `N#Cc1nc2c(nc1C#N)-c1ccc(Cl)cc1C2=O`, the “cell shape (Z-score)” value is 2.23.
On to `CCCCCCCNS(=O)(=O)c1cccc2c(Cl)cccc12`, for which the “cell shape (Z-score)” value came out at 0.986.
The figure for `CC(Nc1nc(N2CCCC2)nc2ccccc12)c1ccccc1` (stereo not drawn) is -7.72; for `CCNC(=O)[C@@H]1CCCN1C(=O)[C@H](CCCNC(=N)N)NC(=O)[C@H](CC(C)C)NC(=O)[C@@H](COC(C)(C)C)NC(=O)[C@H](Cc1ccc(O)cc1)NC(=O)[C@H](CO)NC(=O)[C@H](Cc1c[nH]c2ccccc12)NC(=O)[C@H](Cc1cnc[nH]1)NC(=O)C1CCC(=O)N1` (stereo partly drawn) it is -0.749; for `CCCCCC1C(=O)O/C(=C\C(=O)O)C1=O` (stereo not drawn) it is -1.15.
The figure for `C[C@@](Cc1ccc(O)c(O)c1)(NN)C(=O)O` is 1.55; for `C=C[C@@](C)(O)CCC1C(=C)CCC2[C@@](C)(CO)CCC[C@]12C` (stereo partly drawn) it is 4.09; for `O=C(O)c1ccccc1Nc1ccccc1` it is 2.81.
In the case of `CC(C)=CCC1Cc2c(cc(O)c(C(=O)C(C)C)c2O)OC1(C)C` (stereo not drawn), the “cell shape (Z-score)” value turned out to be 3.41.
The value for `C[C@@H]1O[C@@H](Oc2ccc(-c3coc4cc(O[C@@H]5O[C@@H](C)[C@H](O)[C@@H](O)[C@H]5O)cc(O)c4c3=O)cc2)[C@H](O)[C@H](O)[C@H]1O` was -0.632; that for `CCC[C@H](NC(=O)/C(C#N)=C/c1cccc(Br)n1)c1ccccc1` was -4.73.
Turning to `Nc1ccc(S(=O)(=O)NC(=O)c2ccccc2)cc1`, the “cell shape (Z-score)” value turned out to be 0.441.
`CC(C)N1C[C@@H](C)[C@H](CN(C)Cc2ccc(Oc3ccccc3)cc2)Oc2c(NC(=O)c3ccncc3)cccc2C1=O`: the “cell shape (Z-score)” value came to 2.27.
The figure for `O=C(c1ccc(Nc2nccc(-c3cc4ccccc4s3)n2)cc1)N1CCC(N2CCCC2)CC1` is -4.98.
Regarding `CC[N+](C)(CC)CC(=O)Nc1c(C)cccc1C`, the “cell shape (Z-score)” value is -0.632.
